# In the supplement of paper PMC6555819:
# Test system: VDR:RXRa (NR concentration 270 nM, RXRa partner concentration 90 nM)
# Assay: PBM binding z-score (relative to random genomic background probes); higher = stronger binding; sequences stand for … in GC…GCGATTGACAGCGTAGAATGAAGG
# Description: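 Protein-binding microarray (Agilent 4x180K custom design, double-stranded 60-nt probes: 5' GC cap, 34-nt variable region, 24-nt constant primer region; full probe sequence given). Purified or IVT nuclear receptor:RXRα heterodimers (3:1 NR:RXRα, mostly 270:90 nM) or homodimers were incubated for 1 h in PBS with 2% milk and no ligand, then detected with Alexa488 antibodies. Fluorescence from o1-orientation probes (~5 replicates averaged) was converted to z-scores against 500 random hg19 background probes. Variable regions are seed direct-repeat (DR0–DR5) sites, all their single-nucleotide variants and half-site ablations.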
row,Sequence,PBM binding z-score
1,GCTATTAGTTGAAAGGGCAACCGAATGATTCTCG,0.531
2,ACTATTAGTTGACTTAGGGCAACTGATACGACGC,0.239
3,CGTCCAAGGTCAGAGAGGTCAGAGAATGCCGAGT,7.59
4,AGAACGAGGGCAATGAGTTGATAGCCCGGGTGGC,4.73
5,CCTCTGAGGACAACAGGAGGTCAGAGCTGCCAGA,2.17
6,CGTCCAAGCTCATAGGAGGTCAGTGAAGACAGAT,1.69
7,TATGCTAGGTCAACGATGGTCAGCTAATCTGCTA,1.79
8,ATCTCTAGGTAAAGTTCAGTGAGAGATCGATAGA,1.64
9,GTACCAAGGCGAATAGGTCGTTGATGAGTAGGCG,-0.145
10,TCTAGTTGGTCACAGGTCACACACTCGAAATGCG,2.95
11,ATCTCTACGTAAAGATAGTTCAGTGAATGCAAAT,0.567
12,CAAACTAGGTCAAGGACAGTGAATCTCCGCACGC,1.56
13,TAACCTAGGTCATTCAGGGGCCAGTATAGAAAGC,4.03
14,AGTCAAAGTTCTGGACGAGGTAACGTAAAGCACG,-0.216
15,TAGCGTAGGTCATTGGGCCAGTATAGTACGCATC,2.41
16,CTACCAAGGTGAATAAGGTCGTTGATTACTATTC,5.52
17,TAGCCTAGTTCATTGGGCCAGTATAGTACGCATC,1.17
18,TCTGCTAGGACAACGATGGTCAGCTAATCTGCTA,-0.784
19,TCTCGGAGGACACGAAAGGTCAGAGCCCGACATC,3.26
20,CCTAGCAGGCCAATCTGGGGCACTCAAGGCTTGA,-0.786

row,Sequence,PBM binding z-score
1,CCTACTGGGCCATCAGGTCATTAATATCAACGTT,1.49
2,CGTGCTAGGTCATGGTCAGCTAATCTACAGTATG,1.7
3,TCATATAGGTAAAGGTGACAGTCGAACGATATGA,0.874
4,CCTACTGGGCTAAGGTCATTGATCAGTCAAAGCA,3.39
5,CCTACTGGGCCACAAAGGTCATTGATGCCGATAA,5.28
6,CGACCAAGGTCATAGGAGGTCAGTGAAGACAGAT,6.59
7,CGAACTAGGTCAAGGACAGTGGATCTCCGCACGC,1.22
8,CCTACTGGGCCAAGGTCAATGATCAGTCAAAGCA,2.24
9,TCATATAGGTAAATGCTAGGTCAAAGTCCGATCT,2.15
10,GCTAGCAGGCCGTTTGGGTCACTCAATGACGGGC,0.00602
11,CCAGACAGGTGAGAAGATAACTCAGCCTCGATTA,0.035
12,TTATATAGGTAAAGGTGAAAGTCGAACGATATGA,1.07
13,CCGGACAGGTGAAAGGTAACTCAGTCTGGTACGC,0.694
14,GCTCGGAGTACAAGGTCAGAGCTTTGTCCGTAGA,1.48
15,TCATATGGGTAAATGCTAGGTGAAAGTCCGATCT,0.528
16,GCGACTGGGGCATCAGCAGGTTACCATGACTTAA,-0.443
17,GATACAGGCTCAGCTAGAGGCCAGAGTATGGAAA,-1.02
18,CAAACTAGGGCACGAAAGGTCAAAGTCGAATGAC,5.32
19,ACAGACAGGTGATGAAGGTAACTCTGGCTATCAT,0.00307
20,CCGACTGGTGCAAGGTTACCATAACGCACAGCCA,0.278
